log2 fold change data for 39 targets are collected here from the supplement of paper PMC10849652.

Targets with a hit are over-represented here; the source holds about 7,900 in all. About 0.6% of all pairs of compound and target were hits. Unmarked numbers belong to inactive results.

UniProt O00217, sequence (O00217 whole entry, looked up): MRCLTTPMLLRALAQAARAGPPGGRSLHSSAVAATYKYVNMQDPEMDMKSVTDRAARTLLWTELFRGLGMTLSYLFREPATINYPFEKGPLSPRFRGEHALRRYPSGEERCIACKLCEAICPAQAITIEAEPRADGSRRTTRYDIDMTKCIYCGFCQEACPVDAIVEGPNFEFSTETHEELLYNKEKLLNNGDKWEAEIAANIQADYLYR
UniProt Q9UMY1, sequence (Q9UMY1 whole entry, looked up): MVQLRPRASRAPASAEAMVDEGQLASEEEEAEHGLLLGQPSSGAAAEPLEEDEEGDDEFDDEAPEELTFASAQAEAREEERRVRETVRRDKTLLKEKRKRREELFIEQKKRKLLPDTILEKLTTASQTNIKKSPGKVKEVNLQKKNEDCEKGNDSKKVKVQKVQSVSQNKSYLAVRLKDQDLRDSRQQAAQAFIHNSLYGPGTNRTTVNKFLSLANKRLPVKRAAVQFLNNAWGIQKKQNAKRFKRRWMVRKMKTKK
UniProt Q9H1E3, sequence (Q9H1E3 whole entry, looked up): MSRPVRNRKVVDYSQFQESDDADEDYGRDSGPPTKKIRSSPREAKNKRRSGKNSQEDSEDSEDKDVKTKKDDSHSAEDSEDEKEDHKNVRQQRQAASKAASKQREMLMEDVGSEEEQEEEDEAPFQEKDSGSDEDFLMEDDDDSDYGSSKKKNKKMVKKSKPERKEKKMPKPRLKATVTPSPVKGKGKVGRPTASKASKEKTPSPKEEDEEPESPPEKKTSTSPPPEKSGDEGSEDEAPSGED
UniProt Q9BWT6, sequence (Q9BWT6 whole entry, looked up): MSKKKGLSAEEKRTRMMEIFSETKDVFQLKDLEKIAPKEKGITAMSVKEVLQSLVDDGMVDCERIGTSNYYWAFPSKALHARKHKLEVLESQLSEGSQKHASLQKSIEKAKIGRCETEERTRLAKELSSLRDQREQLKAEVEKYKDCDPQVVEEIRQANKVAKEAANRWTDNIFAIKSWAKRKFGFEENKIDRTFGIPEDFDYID
UniProt P20585, sequence (P20585 whole entry, looked up): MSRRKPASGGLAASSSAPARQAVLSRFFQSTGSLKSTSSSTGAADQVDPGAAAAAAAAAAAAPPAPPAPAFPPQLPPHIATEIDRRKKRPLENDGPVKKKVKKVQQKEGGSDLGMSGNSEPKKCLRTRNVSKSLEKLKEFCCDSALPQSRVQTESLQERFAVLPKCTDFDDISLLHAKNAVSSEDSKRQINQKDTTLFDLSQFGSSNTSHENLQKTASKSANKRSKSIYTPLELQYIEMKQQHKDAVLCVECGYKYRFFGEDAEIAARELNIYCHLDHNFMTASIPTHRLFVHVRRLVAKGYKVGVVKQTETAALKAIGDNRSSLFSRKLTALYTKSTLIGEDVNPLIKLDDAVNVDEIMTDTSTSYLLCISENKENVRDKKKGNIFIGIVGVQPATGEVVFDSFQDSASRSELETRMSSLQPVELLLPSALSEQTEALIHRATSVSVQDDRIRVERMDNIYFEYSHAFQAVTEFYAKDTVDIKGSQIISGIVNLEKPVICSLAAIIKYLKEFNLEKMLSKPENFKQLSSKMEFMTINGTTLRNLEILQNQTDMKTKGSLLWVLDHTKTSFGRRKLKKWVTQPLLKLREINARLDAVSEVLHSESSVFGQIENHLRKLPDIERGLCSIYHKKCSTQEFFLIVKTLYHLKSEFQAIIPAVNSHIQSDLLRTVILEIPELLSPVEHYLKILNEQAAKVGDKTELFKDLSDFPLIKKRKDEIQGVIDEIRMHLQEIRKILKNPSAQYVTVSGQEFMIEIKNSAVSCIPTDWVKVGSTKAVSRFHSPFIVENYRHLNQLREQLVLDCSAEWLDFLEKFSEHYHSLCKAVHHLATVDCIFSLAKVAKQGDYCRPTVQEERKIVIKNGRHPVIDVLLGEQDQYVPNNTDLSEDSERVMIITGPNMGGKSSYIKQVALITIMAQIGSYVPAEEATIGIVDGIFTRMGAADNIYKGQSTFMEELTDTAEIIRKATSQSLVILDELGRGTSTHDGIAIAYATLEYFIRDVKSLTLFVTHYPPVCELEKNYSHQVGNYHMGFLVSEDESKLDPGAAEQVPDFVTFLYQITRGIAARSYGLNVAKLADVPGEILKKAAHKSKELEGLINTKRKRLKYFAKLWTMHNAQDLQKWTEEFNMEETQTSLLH
UniProt P35580, sequence (P35580 whole entry, looked up): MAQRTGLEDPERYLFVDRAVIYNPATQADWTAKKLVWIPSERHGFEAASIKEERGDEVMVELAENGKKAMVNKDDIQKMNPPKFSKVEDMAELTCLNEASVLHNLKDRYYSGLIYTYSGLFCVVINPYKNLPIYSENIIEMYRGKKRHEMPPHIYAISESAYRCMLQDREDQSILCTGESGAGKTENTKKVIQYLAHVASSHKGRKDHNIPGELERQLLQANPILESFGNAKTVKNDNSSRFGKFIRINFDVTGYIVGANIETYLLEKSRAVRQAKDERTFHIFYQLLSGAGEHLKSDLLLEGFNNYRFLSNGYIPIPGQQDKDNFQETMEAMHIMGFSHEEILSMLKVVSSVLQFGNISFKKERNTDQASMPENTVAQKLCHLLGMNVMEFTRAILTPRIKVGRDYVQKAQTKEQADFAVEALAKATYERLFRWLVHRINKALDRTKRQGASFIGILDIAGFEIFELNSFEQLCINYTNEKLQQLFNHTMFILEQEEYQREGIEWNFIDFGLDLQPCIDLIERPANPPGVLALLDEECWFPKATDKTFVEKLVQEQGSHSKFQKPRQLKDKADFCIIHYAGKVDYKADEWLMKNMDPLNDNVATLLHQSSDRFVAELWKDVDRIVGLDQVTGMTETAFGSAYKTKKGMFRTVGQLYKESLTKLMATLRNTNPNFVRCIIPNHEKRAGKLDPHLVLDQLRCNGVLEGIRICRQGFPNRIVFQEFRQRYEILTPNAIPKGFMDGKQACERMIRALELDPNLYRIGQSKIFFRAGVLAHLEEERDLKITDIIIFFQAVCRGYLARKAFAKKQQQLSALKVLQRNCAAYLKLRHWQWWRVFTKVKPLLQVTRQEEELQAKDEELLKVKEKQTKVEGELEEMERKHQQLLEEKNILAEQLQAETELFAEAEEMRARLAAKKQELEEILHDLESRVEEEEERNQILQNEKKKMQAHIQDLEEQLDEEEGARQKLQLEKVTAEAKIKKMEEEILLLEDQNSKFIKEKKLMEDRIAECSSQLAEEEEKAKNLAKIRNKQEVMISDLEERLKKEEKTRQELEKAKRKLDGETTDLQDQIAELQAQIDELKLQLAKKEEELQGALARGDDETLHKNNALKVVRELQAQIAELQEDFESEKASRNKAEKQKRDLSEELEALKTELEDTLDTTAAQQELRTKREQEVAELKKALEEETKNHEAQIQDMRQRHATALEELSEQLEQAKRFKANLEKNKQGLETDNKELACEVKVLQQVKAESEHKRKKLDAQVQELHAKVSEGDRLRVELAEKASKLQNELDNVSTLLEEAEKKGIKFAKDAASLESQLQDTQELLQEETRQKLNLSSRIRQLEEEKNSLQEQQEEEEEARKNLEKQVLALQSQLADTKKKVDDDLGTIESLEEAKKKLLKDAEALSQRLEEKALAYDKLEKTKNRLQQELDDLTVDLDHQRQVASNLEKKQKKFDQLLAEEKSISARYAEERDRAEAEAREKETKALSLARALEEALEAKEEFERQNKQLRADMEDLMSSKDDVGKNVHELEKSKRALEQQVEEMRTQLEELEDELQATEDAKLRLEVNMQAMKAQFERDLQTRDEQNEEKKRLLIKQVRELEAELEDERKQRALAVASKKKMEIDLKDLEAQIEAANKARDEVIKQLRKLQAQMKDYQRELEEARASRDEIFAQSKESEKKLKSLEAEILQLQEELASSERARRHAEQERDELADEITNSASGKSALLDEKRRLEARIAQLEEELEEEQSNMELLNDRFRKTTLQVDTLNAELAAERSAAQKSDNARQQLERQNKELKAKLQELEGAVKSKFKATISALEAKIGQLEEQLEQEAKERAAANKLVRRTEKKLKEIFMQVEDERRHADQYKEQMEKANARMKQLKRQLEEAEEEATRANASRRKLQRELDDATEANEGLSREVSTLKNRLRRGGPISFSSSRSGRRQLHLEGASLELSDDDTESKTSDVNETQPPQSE
UniProt P40261, sequence (P40261 whole entry, looked up): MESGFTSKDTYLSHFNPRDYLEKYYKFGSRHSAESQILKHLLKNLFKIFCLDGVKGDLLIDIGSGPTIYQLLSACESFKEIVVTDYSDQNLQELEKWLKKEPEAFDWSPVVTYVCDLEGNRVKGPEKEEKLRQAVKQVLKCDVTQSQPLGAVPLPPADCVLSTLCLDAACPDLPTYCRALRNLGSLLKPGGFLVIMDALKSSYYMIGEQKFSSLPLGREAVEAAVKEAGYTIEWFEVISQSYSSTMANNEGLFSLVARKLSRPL
UniProt O14950, sequence (O14950 whole entry, looked up): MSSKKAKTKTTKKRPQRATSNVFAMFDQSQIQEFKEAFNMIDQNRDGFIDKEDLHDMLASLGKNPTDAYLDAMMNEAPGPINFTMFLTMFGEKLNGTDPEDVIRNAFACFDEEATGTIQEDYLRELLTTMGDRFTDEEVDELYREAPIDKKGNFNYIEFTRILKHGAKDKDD
UniProt Q330K2, sequence (Q330K2 whole entry, looked up): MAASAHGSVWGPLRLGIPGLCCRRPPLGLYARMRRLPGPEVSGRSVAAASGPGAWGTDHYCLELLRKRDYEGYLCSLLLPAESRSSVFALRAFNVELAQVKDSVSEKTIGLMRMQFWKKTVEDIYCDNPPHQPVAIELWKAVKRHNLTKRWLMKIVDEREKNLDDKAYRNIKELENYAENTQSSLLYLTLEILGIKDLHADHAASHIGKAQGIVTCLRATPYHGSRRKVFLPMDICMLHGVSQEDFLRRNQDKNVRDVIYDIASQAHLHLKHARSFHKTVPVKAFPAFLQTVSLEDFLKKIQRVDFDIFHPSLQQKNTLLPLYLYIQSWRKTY
UniProt O43181, sequence (O43181 whole entry, looked up): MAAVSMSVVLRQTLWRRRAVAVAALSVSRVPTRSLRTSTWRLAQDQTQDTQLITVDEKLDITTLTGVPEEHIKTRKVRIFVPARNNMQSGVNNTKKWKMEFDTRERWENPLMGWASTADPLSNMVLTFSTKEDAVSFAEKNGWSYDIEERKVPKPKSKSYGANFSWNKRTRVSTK

Compound in one test: O=C(CCCCCCC(=O)Nc1ccccc1)NO [vorinostat]
Briefly: log2 fold change, soluble protein after heating vs DMSO (PISA); higher = thermal stabilisation; K562 cells, 10 uM, 30 min; active = over 0.2 and 3.5 SD of the protein, either way, in both replicates (recomputed). In short, it runs like this: (§1)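 Thermal stability values are relative to control samples and come from duplicates. They are expressed as log2 fold changes. For measurement, K562 cells (2×10^6 cells/mL) received 10 μM compound for 30 min, and aliquots were heated for 3 min over 48°C-58°C, pooled, and extracted at 4°C in PBS with 0.5% NP-40. Soluble protein, the supernatant after 21,000xg for 90 min, was quantified by TMTpro 16plex LC-MS/MS with equalised channel sums.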
With MORC3 (UniProt Q14149), the log2 fold change was -0.159.

With MRPS31 (UniProt Q92665), the log2 fold change is -0.039.

Consider MRPS9 (UniProt P82933), for which the log2 fold change is 0.167.

On to NDUFA9 (UniProt Q16795), for which the log2 fold change was 0.065.

As for OSTM1 (UniProt Q86WC4), the log2 fold change is 0.072.

Turning to MRPS24 (UniProt Q96EL2), the log2 fold change is 0.04.

NDUFS4 (UniProt O43181): the log2 fold change is -0.058.

Regarding OXSR1 (UniProt O95747), the log2 fold change was 0.042.

Turning to MIS12 (UniProt Q9H081), the log2 fold change is 0.123.

Take NGLY1 (UniProt Q96IV0): the log2 fold change is 0.008.

Take MND1 (UniProt Q9BWT6): the log2 fold change is -0.11.

For the target NOL7 (UniProt Q9UMY1), the log2 fold change was -0.042.

Turning to NDFIP1 (UniProt Q9BT67), the log2 fold change was -0.051.

Turning to MTHFS (UniProt P49914), the log2 fold change was -0.1.

On to MRPL50 (UniProt Q8N5N7), for which the log2 fold change was -0.102.

As for NEDD4L (UniProt Q96PU5), the log2 fold change is 0.062.

With NUCKS1 (UniProt Q9H1E3), the log2 fold change is -0.08.

For the target MOV10 (UniProt Q9HCE1), the log2 fold change was -0.02.

NUDT21 (UniProt O43809): the log2 fold change was -0.078.

Take OGFR (UniProt Q9NZT2): the log2 fold change was 0.096.

Regarding MSH6 (UniProt P52701), the log2 fold change was 0.273.

Turning to NECTIN2 (UniProt Q92692), the log2 fold change is -0.041.

As to MKNK1 (UniProt Q9BUB5), the log2 fold change was -0.025.

For the target PAK1 isoform 2 (UniProt Q13153), the log2 fold change was 0.096.

Take MSH3 (UniProt P20585): the log2 fold change is -0.017.

As for PACS1 (UniProt Q6VY07), the log2 fold change is 0.022.

As to NA, A0A0B4J2A0, the log2 fold change was 0.05.

In the case of MSTO1 (UniProt Q9BUK6), the log2 fold change is 0.053.

Regarding NDUFAF6 (UniProt Q330K2), the log2 fold change was 0.122.

For the target NRF1 isoform 4 (UniProt Q16656), the log2 fold change was 0.047.

In the case of NNMT (UniProt P40261), the log2 fold change is 0.128.

Consider NDUFS8 (UniProt O00217), for which the log2 fold change is 0.019.

On to NCKAP1 isoform 2 (UniProt Q9Y2A7), for which the log2 fold change was 0.063.

As to MYH10 isoform 3 (UniProt P35580), the log2 fold change is 0.004.

Turning to MYL12B (UniProt O14950), the log2 fold change was -0.004.

Consider OSBPL8 (UniProt Q9BZF1), for which the log2 fold change was 0.049.

For NAP1L1 (UniProt P55209), the log2 fold change is 0.008.

For the target NOP53 (UniProt Q9NZM5), the log2 fold change was -0.051.

As for MT-ND4 (UniProt P03905), the log2 fold change was 0.261.

Compound in the next test: O=C(CCCCCCNC(=O)c1cnc(N(c2ccccc2)c2ccccc2Cl)nc1)NO [citarinostat]
Described as above. In short, it runs like this: as §1
Regarding MORC3 (UniProt Q14149), the log2 fold change is -0.118.

Turning to MRPS31 (UniProt Q92665), the log2 fold change is 0.008.

Take MRPS9 (UniProt P82933): the log2 fold change was 0.035.

Consider NDUFA9 (UniProt Q16795), for which the log2 fold change is 0.037.

On to OSTM1 (UniProt Q86WC4), for which the log2 fold change was 0.064.

On to MRPS24 (UniProt Q96EL2), for which the log2 fold change was -0.053.

For the target NDUFS4 (UniProt O43181), the log2 fold change is -0.069.

Take OXSR1 (UniProt O95747): the log2 fold change was 0.045.

For the target MIS12 (UniProt Q9H081), the log2 fold change is 0.014.

For the target NGLY1 (UniProt Q96IV0), the log2 fold change was 0.079.

On to MND1 (UniProt Q9BWT6), for which the log2 fold change was -0.033.

With NOL7 (UniProt Q9UMY1), the log2 fold change is -0.101.

Turning to NDFIP1 (UniProt Q9BT67), the log2 fold change is 0.025.

For the target MTHFS (UniProt P49914), the log2 fold change is 0.025.

Consider MRPL50 (UniProt Q8N5N7), for which the log2 fold change was 0.051.

In the case of NEDD4L (UniProt Q96PU5), the log2 fold change is -0.001.

On to NUCKS1 (UniProt Q9H1E3), for which the log2 fold change is -0.022.

For the target MOV10 (UniProt Q9HCE1), the log2 fold change is -0.054.

Take NUDT21 (UniProt O43809): the log2 fold change is 0.029.

Consider OGFR (UniProt Q9NZT2), for which the log2 fold change was 0.121.

Turning to MSH6 (UniProt P52701), the log2 fold change was 0.347.

As for NECTIN2 (UniProt Q92692), the log2 fold change was 0.034.

Take MKNK1 (UniProt Q9BUB5): the log2 fold change is 0.025.

As for PAK1 isoform 2 (UniProt Q13153), the log2 fold change is -0.033.

Regarding MSH3 (UniProt P20585), the log2 fold change was 0.031.

On to PACS1 (UniProt Q6VY07), for which the log2 fold change was -0.012.

Regarding NA, A0A0B4J2A0, the log2 fold change was 0.029.

With MSTO1 (UniProt Q9BUK6), the log2 fold change was 0.08.

With NDUFAF6 (UniProt Q330K2), the log2 fold change is 0.086.

Consider NRF1 isoform 4 (UniProt Q16656), for which the log2 fold change was 0.039.

Take NNMT (UniProt P40261): the log2 fold change is -0.023.

On to NDUFS8 (UniProt O00217), for which the log2 fold change was 0.024.

NCKAP1 isoform 2 (UniProt Q9Y2A7): the log2 fold change is 0.015.

Consider MYH10 isoform 3 (UniProt P35580), for which the log2 fold change was 0.041.

Turning to MYL12B (UniProt O14950), the log2 fold change was 0.045.

OSBPL8 (UniProt Q9BZF1): the log2 fold change is 0.005.

Consider NAP1L1 (UniProt P55209), for which the log2 fold change was -0.01.

Consider NOP53 (UniProt Q9NZM5), for which the log2 fold change was -0.063.

With MT-ND4 (UniProt P03905), the log2 fold change is 0.198.
